Screening results as filed in PubChem BioAssay.
Only some compounds are listed: those with a hit (about 8.1% of all), similar ones and a draw of the others.
MITF inhib = inhibitors of MITF, primary screen, MITF inhibitor project, cell-based, luminescence; inhibition, % (test concentration not listed); TRPM1 promoter luciferase, 24 h; 37,000 tested, 0.28% active; in the data active = inhibition above about 85%; inconclusive = no clear call, values can overlap the other calls; inactive = below about 68%;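 also: human melanocyte line stably carrying TRPM1 promoter luciferase reporter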
Hedgehog inh = Hedgehog pathway signaling inhibitors, primary screen, luminescence, Shh-LIGHT2 cells, Gli-luciferase. inhibition, % (test concentration not listed). Shh-LIGHT2 Gli-luciferase reporter, 30 h. 22,000 tested, 2.1% active;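 active = mean inhibition across valid replicates above about 65%, limit read from the data; inconclusive = mean under the limit, yet half or more replicates past it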;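 also: pathway switched on by Shh-conditioned medium diluted 1 in 25 in low serum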
NOMO-1 viab = NOMO-1 AML cell viability reduction, primary screen, STK33 inhibitor project, CellTiter-Glo luminescence; NOMO-1 AML viability, 72 h; inhibition, % (no concentration beside the values); 37,000 tested, 7.5% active; AID 2330, 2010; in the data active = inhibition above about 80%; inconclusive = no clear call, values can overlap the other calls
Active calls of the source: *; ? = inconclusive; · = no result given.

SMILES	MITF inhib	Hedgehog inh	NOMO-1 viab
C[C@H](CO)N1C[C@H](C)[C@H](CN(C)Cc2ccc(Oc3ccccc3)cc2)Oc2ccc(NC(=O)CCCN(C)C)cc2CC1=O	3.7	54.7	10.9
COc1ccc(NC(=O)Nc2cccc3c2O[C@H](CN(C)Cc2ccc(C(F)(F)F)cc2)[C@@H](C)CN([C@@H](C)CO)C3=O)cc1	6.9	-14.1	84.8*
CCOc1cc([N+](=O)[O-])ccc1NC(=O)CC1Sc2ccccc2NC1=O (stereo not given)	35.1	·	110.0*
C[C@H](CO)N1C[C@H](C)[C@H](CN(C)Cc2ccc(Cl)c(Cl)c2)Oc2c(NC(=O)CCCCCC(=O)Nc3ccccc3N)cccc2C1=O	41.3	·	113.9*
O=C(Nc1sc2c(c1C(=O)NCc1ccco1)CCCC2)c1ccccc1[N+](=O)[O-]	8.8	·	29.9
COc1cc(OC)c(NC(=O)CN(C)S(=O)(=O)c2cc(Cl)ccc2Cl)cc1Cl	4.8	·	13.1
Cc1cccc(OCC(=O)Nc2ccccc2N2CCN(S(C)(=O)=O)CC2)c1C	-15.2	·	6.1
Cn1c(SCC(=O)c2cccc([N+](=O)[O-])c2)nnc1-c1cc2ccccc2o1	8.5	·	12.3
COc1ccccc1NC(=O)C1c2ccccc2Oc2ccccc21	7.3	·	?
c1ccc(-c2noc(CSc3nnc(C4CC4)n3-c3ccccc3)n2)cc1	0.7	·	15.2
C[C@H](CO)N1C[C@H](C)[C@H](CN(C)S(=O)(=O)c2ccc(F)cc2)Oc2c(NC(=O)Nc3cccc4ccccc34)cccc2C1=O	41.3	74.7*	72.1
CO[C@H]1C[C@@H]2CC[C@@H](C)[C@@](O)(O2)C(=O)C(=O)N2CCCC[C@H]2C(=O)O[C@H]([C@H](C)C[C@@H]2CC[C@@H](O)[C@H](OC)C2)CC(=O)[C@H](C)/C=C(\C)[C@@H](O)[C@@H](OC)C(=O)[C@H](C)C[C@H](C)/C=C/C=C/C=C\1C	61.9	2.1	131.4*
C[C@H](CO)N1C[C@H](C)[C@@H](CN(C)Cc2ccc(Cl)c(Cl)c2)Oc2ccc(NC(=O)Nc3ccc4c(c3)OCO4)cc2C1=O	23.2	-1.3	100.6*
COc1ccc(CN(C)C[C@@H]2Oc3ccc(NC(=O)Nc4ccc(OC)cc4)cc3C(=O)N([C@@H](C)CO)C[C@H]2C)cc1	3.3	-4.1	-12.0
COc1ccc(S(=O)(=O)N(C)CC(=O)Nc2ccccc2Br)cc1C	20.9	·	6.0
C[C@H](CO)N1C[C@H](C)[C@H](CN(C)S(=O)(=O)c2ccc(F)cc2)Oc2c(NC(=O)NC3CCCCC3)cccc2C1=O	51.2	93.2*	71.1
C[C@@H]1CCCCO[C@H](CN(C)C(=O)Nc2ccc(F)cc2)[C@@H](C)CN([C@H](C)CO)C(=O)c2cc(NS(=O)(=O)c3ccc(Cl)cc3)ccc2O1	34.8	26.1	52.4
C[C@H]1CN([C@@H](C)CO)C(=O)Cc2cc(NS(=O)(=O)c3ccc(Cl)cc3)ccc2O[C@@H]1CN(C)CC1CC1	-12.2	4.9	9.4
CCc1ccccc1NC(=O)CSc1nc2ccc(C(=O)c3ccccc3)cc2[nH]1	20.8	·	11.7
O=C(CC1(O)C(=O)N(Cc2cccc3ccccc23)c2ccccc21)c1ccccn1 (stereo not given)	35.6	·	111.5*
O=C(Nc1sc2c(c1C(=O)NCc1ccco1)CCCC2)c1ccc(Br)cc1	1.6	·	28.2
Cc1ccc(S(=O)(=O)N(CC(=O)O)c2cc(Cl)ccc2C)cc1	-20.1	·	-8.2
Cn1cc(C2=C(c3cn(CCCSC(=N)N)c4ccccc34)C(=O)NC2=O)c2ccccc21	67.9	44.1	141.6*
COc1ccc(CN(C)C[C@H]2Oc3ccc(NC(=O)Nc4cccc5ccccc45)cc3C(=O)N([C@H](C)CO)C[C@H]2C)cc1	-6.5	5.5	-4.5
O=c1c2c3c(sc2[nH]c(=S)n1Cc1ccccc1)CCC3	11.5	·	34.0
SMILES	MITF inhib	Hedgehog inh	NOMO-1 viab
Cc1cc(C)nc(NS(=O)(=O)c2ccc(NC(=S)NC(=O)c3ccccc3Br)cc2)n1	19.7	·	-10.3
C[C@@H]1CN([C@@H](C)CO)C(=O)c2cccc(NC(=O)NC3CCCCC3)c2O[C@@H]1CN(C)Cc1ccc(Oc2ccccc2)cc1	5.2	42.7	85.4*
CC1=CCC(C(C)(C)O[C@@H]2O[C@H](C)[C@@H](O)[C@H](O)[C@H]2O)CC1 (stereo not given in full)	·	-17.6	·
COc1ccc(NC(=O)Nc2ccc3c(c2)CC(=O)N([C@@H](C)CO)C[C@H](C)[C@H](CN(C)Cc2ccc(C(F)(F)F)cc2)O3)cc1	6.1	-20.7	34.7
COc1ccc(NC(=O)c2ccccc2NC(=O)COc2cccc(OC)c2)cc1	-21.3	·	13.8
COc1cc(S(=O)(=O)n2cnc3ccccc32)c(OC)cc1Cl	0.1	·	84.2*
C[C@H](CO)N1C[C@H](C)[C@H](CN(C)S(=O)(=O)c2ccc(Cl)cc2)Oc2ccc(NC(=O)Nc3ccc(C(F)(F)F)cc3)cc2C1=O	42.0	·	63.3
COc1ccc2c(c1OC)CN(C)CCc1cc3c(cc1C(=O)C2)OCO3	5.7	5.2	5.9
O=C(NCc1ccco1)c1ccccc1NC(=O)C1COc2ccccc2O1 (stereo not given)	4.7	·	41.8
C[C@@H]1CN([C@H](C)CO)C(=O)c2cc(NS(=O)(=O)c3ccc(Cl)cc3)ccc2O[C@H]1CN(C)Cc1ccc(Oc2ccccc2)cc1	3.2	23.4	66.4
CC1=CC(C)(C)N2C(=O)C(=O)c3cc(OC(=O)CN4C(=O)c5ccccc5C4=O)cc1c32	-29.8	·	115.4*
O=C(CCCN1C(=O)c2ccccc2C1=O)Nc1ccccc1F	-39.7	·	-23.1
CS(=O)(=O)N(CC(=O)Nc1ccc(Br)cc1)c1cccc(C(F)(F)F)c1	9.1	·	46.4
Cc1ccc(NC(=O)c2ccc(OC(=O)CN3C(=O)c4ccccc4C3=O)cc2)cc1	-74.0	·	42.8
CC/C=C\C[C@@H]1C(=O)C=C[C@@H]1CCCCCCCC(=O)O	-14.6	37.2	116.8*
CC(=O)Oc1ccc2occ(C(=O)CCN(C)C)c2c1	-0.2	20.6	140.4*
O=C(/C=C/c1ccc(O)cc1)OC[C@H]1O[C@@H](Oc2cc(O)c3c(c2)OC(c2ccc(O)cc2)CC3=O)[C@H](O)[C@@H](OC(=O)/C=C/c2ccc(O)cc2)[C@@H]1O (stereo not given in full)	-18.7	37.1	119.8*
C=C(C)[C@@H]1Cc2c(ccc3c2O[C@H]2COc4cc(OC)c(OC)cc4[C@@]2(O)C3=O)O1	66.4	44.6	116.8*
Cc1ccc(Cn2nc(C)cc2C(=O)Nc2ccc(C)cc2)cc1	-57.1	-22.7	40.4
C(=Nc1cccc2ccccc12)c1c[nH]c2ccccc12	30.5	14.0	71.7
Cc1ccc(S(=O)(=O)Nc2ccc3c(c2)C(=O)N([C@H](C)CO)C[C@H](C)[C@H](CN(C)Cc2ccc(-c4ccccc4)cc2)O3)cc1	22.3	34.8	46.8
COc1c2c(cc3oc(=O)ccc13)OC(C)(C)C=C2	-85.3	-36.6	4.9
C[C@@H]1CN([C@@H](C)CO)C(=O)c2cccc(NC(=O)Nc3ccc4c(c3)OCO4)c2O[C@H]1CN(C)CC1CCCCC1	12.4	-18.8	83.5*
COc1ccc(CN(C)C[C@@H]2OCCCC[C@@H](C)Oc3ccc(NS(=O)(=O)c4ccc(OC)cc4)cc3C(=O)N([C@H](C)CO)C[C@@H]2C)cc1	-7.4	·	15.2
Cc1cc(I)ccc1NC(=O)CN(c1ccc(Cl)c(Cl)c1)S(C)(=O)=O	-2.1	·	24.1
CC1(C)C=CC(=O)[C@@]2(C)C1CC(=O)[C@]1(C)C2CC[C@@]2(C)[C@H](c3ccoc3)OC(=O)C3OC321 (stereo not given in full)	22.1	23.4	31.5
Cc1ccc(C(=O)Nc2sc3c(c2C(=O)NCc2ccco2)CCCC3)cc1	12.9	·	19.2
Cc1ccc(OCC(=O)Oc2cccc(NC3=NS(=O)(=O)c4ccccc43)c2)cc1	6.7	·	-5.1
COc1ccc(S(=O)(=O)Nc2ccc3c(c2)C(=O)N([C@H](C)CO)C[C@H](C)[C@@H](CN(C)Cc2ccc(C(=O)O)cc2)OCCCC[C@@H](C)O3)cc1	-23.9	·	-6.7
